Measurements from article PMC4336329 (PLoS ONE, 2015).
About 14,000 (4.5%) of roughly 310,000 compounds showed an effect of 50% or more. The effect is printed as a negative number. Shown is part of a subset that was picked to be rich in strong results.

Target: human ether-à-go-go-related gene (hERG) potassium channel (human, UniProt Q12809)
Experiment: primary screen, population patch clamp on CHO cells stably expressing hERG; higher = less effect of the substance
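Further: peak tail current of the secondary pulse compared with the same well before compound.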

Chain of human ether-à-go-go-related gene (hERG) potassium channel (Q12809 whole entry, looked up): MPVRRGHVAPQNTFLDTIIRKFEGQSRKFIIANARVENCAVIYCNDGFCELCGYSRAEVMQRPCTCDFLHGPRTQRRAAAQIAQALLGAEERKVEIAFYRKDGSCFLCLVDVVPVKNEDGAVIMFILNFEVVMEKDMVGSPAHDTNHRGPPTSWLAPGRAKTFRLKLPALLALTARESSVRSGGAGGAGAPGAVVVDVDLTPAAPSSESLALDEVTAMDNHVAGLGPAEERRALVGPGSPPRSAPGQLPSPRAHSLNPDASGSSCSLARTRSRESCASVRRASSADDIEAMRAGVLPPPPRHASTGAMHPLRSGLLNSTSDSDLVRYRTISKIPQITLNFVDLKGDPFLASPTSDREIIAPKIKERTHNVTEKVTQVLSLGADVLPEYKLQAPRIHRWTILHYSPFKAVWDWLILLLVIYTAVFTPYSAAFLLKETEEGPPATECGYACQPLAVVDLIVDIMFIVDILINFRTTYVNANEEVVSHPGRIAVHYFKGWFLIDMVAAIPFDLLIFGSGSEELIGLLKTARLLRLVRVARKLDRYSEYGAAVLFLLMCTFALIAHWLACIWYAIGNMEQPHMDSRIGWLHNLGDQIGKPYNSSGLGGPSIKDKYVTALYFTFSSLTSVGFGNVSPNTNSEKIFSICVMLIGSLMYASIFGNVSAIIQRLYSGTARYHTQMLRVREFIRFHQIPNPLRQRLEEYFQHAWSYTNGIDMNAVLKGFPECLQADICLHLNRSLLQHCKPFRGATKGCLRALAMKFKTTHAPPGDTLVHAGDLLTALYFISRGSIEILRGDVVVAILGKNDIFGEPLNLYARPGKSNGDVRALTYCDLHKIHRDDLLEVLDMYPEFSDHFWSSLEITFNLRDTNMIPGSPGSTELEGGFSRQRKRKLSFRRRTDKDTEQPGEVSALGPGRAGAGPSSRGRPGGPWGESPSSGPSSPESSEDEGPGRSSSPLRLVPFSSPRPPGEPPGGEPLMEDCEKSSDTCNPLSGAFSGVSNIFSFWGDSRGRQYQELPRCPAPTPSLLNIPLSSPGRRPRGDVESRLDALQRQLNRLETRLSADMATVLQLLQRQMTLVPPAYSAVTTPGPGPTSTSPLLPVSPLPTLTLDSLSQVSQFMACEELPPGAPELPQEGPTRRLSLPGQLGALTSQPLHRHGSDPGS

In order of rising “hERG current change (%, negative = inhibition) at 10uM” value:
1. Cc1cccc(C(=O)N/N=C/c2ccc(OC3CSC3)cc2)c1  -92.4%
2. CN(C)c1ccc(C(=O)N2CCCC(N3CCN(Cc4ccc5c(c4)OCO5)CC3)C2)cc1 (stereo not shown)  -82.3%
3. Cl.N#Cc1ccc(OCC(=O)N2CCN(Cc3ccc4c(c3)OCO4)CC2)cc1  -68.1%
4. O=C(Nc1ccc(CN2CCCCC2)cc1)c1c(F)c(F)c(F)c(F)c1F  -56.5%
5. CCN1CCN(c2ccc(NC(=O)c3ccc4c(c3)OCO4)cc2)CC1  -54.5%
6. O=C(COc1ccc(Br)cc1)N1CCN(Cc2ccc3c(c2)OCO3)CC1  -53.9%
7. O=C(COc1ccc(Cl)cc1)N1CCN(Cc2ccc3c(c2)OCO3)CC1  -52.6%
8. Cl.O=C(COc1ccc(Cl)cc1)N1CCN(Cc2ccc3c(c2)OCO3)CC1  -48.2%
9. O=C(CSCc1ccc(Cl)cc1)N1CCN(Cc2ccc3c(c2)OCO3)CC1  -48.2%
10. CN1CCN(c2ccc(NC(=O)c3ccc4c(c3)OCO4)cc2)CC1  -38.3%
11. O=C(Nc1ccc(CN2CCCCC2)cc1)c1ccc(Br)o1  -33%
12. CCn1c(CC(=O)Nc2ccccc2F)nnc1SCC(=O)Nc1nnc(C)s1  -22.2%
13. O=C(c1ccc(F)cc1)N1CCCC(N2CCN(Cc3ccc4c(c3)OCO4)CC2)C1 (stereo not shown)  -22.2%
14. CCc1ccc(OCC(=O)N2CCN(Cc3ccc4c(c3)OCO4)CC2)cc1  -15.9%
15. CCOC(=O)C1=C(c2cccc(Oc3ccccc3)c2)NC(=S)NC1C (stereo not shown)  -15.8%
16. O=C(N/N=C/c1ccc(OC2CSC2)cc1)c1ccccc1  -13.6%
17. O=C(Cc1ccccc1F)NC1CCSc2ccccc21 (stereo not shown)  -13%
18. COc1ccc(OCC(=O)N2CCN(Cc3ccc4c(c3)OCO4)CC2)cc1  -12.2%
19. Cc1ccccc1C(=O)N1CCCC(N2CCN(Cc3ccc4c(c3)OCO4)CC2)C1 (stereo not shown)  -11.7%
20. O=C(COc1ccc(S(=O)(=O)N2CCOCC2)cc1)N1CCN(Cc2ccc3c(c2)OCO3)CC1  -10%
21. COc1ccc(CCNC(=O)Cn2nnc(-c3cccs3)n2)cc1OC  -7.76%
22. CC(=O)Nc1ccc(CN2CCCCCCC2)cc1  -4.11%
23. CCC(=O)N1CCN(c2ccc(NC(=O)c3ccc4c(c3)OCO4)cc2)CC1  -0.905%
24. Cc1onc(-c2ccccc2Cl)c1C(=O)N1CCC(C)CC1  4%
25. COC(=O)c1ccccc1NC(=O)c1ccc(Cn2cc(Cl)cn2)o1  4.21%
26. COC(=O)/C(=C/c1ccccc1)NC(=O)c1ccco1  4.23%
27. COc1cccc(C(=O)N/N=C/c2ccc(OC3CSC3)cc2)c1  5.4%
28. Cc1nc2ccc(C(=O)Nc3ccccc3Cl)cc2s1  10.5%
29. COc1ccc(NC(=O)CO/N=C2/CCCc3nonc32)c(OC)c1  11.1%
30. N#CCC(=O)N1CCN(Cc2ccc3c(c2)OCO3)CC1  16.3%
31. O=C(Nc1ccccc1)NC1CCCCNC1=O (stereo not shown)  21.4%
